The values that follow come from the OligoGym collection.
Note: reference of the scale not given here.

One test concerns the target C1orf115. The test can be described thus: pooled miR-30 sensor sort-seq; sequence = guide strand. Particulars: shRNA.
TCGTCCGCCGCGCTCGTCCCGC: the sensor-assay potency score (higher = more potent) was -1.58.
TTCTCTTCCAAATATGCTGTGT displayed a sensor-assay potency score (higher = more potent) of -0.325.
With TTCCTCCGGTACCTCTTCCTGG, the sensor-assay potency score (higher = more potent) was -1.14.
TTCAAGTCTGAGATGCTCCAGG registered a sensor-assay potency score (higher = more potent) of 0.617.
The sequence TTCTGCTGCACACCCACACTGC had a sensor-assay potency score (higher = more potent) of -0.976.

For another test, the target named is C1orf131. The description is as above. Particulars: shRNA.
The sequence TTTCTTGATATCAACTGGGCTC showed a sensor-assay potency score (higher = more potent) of -0.367.
On to TTTGGATTTCCTGTCCTCCTGT, for which the sensor-assay potency score (higher = more potent) was 0.0328.
Same read-out and setting: as for TTGTAATTCACATAACTCTTTT, the figure is -0.919.
On the same count and under the same terms, as for TAAATTACTAGATTCTTGGTTC, the figure is 0.886; as for TAACCCGTGATACCAAACCGGT, -1.37; as for TTGAATTTTCCAACCTGTCCAA, 0.318.
On the same count and under the same terms, as for TTCTTTATGATCTTCTTCTGTT, the figure is -0.273; as for TTTTTCTTGAAAATATCTGTTT, -0.422; as for TTCTGTACCTCCAAAGTCGTAA, -0.764.
For TATTTTCTTGATATCAACTGGG, the sensor-assay potency score (higher = more potent) was 0.559.
The sequence TTTAATGTAAACTACTAGCATT yielded a sensor-assay potency score (higher = more potent) of -0.73.
The sequence TTATGATCTTCTTCTGTTCTGT showed a sensor-assay potency score (higher = more potent) of -0.0808.

The next test concerns the target C1orf168. The description is as above. Particulars: shRNA.
TTTCACATTCTCTTGAACTGAC registered a sensor-assay potency score (higher = more potent) of 0.742.
TTTCTGATTCTTCAGCACCGTT came in with a sensor-assay potency score (higher = more potent) of -1.25.
For the sequence TAGAAGCAAACTAACCATCTGC, the sensor-assay potency score (higher = more potent) came to 0.515.
The same measure, in the same setting: as for TTGATGACAATAATCTCTTTGT, the figure is -0.247; as for TATTAGAAGCAAACTAACCATC, -0.751.
In turn, TAGACATTGAAAGATAACCTTT yielded a sensor-assay potency score (higher = more potent) of -0.653.
On to TTCTCTTGAACTGACAGTGAAG, for which the sensor-assay potency score (higher = more potent) was -0.905.
TTCTAGGAGAGAAACTTTCTGA returned a sensor-assay potency score (higher = more potent) of -0.177.
On the same count and under the same terms, with TTTCTTGAAGAATTGCTGCAGT the figure was 0.0759; with TATCACTAGATTTTGTTCGGTG, 0.284; with TTTGTTTCCAGCTTTTTCCTGG, 0.241.
On to TTGACATGTAAACTGAAACTGA, for which the sensor-assay potency score (higher = more potent) was -0.315.

A further test deals with C1orf61. The description is as above. The following applies: shRNA.
Turning to TATAGCCATATAGATCTTGGTT, the sensor-assay potency score (higher = more potent) is -1.16.
TCGGGGACTTGAGAGGTCCTGA came in with a sensor-assay potency score (higher = more potent) of -0.479.
Sequence TTCTTTTTGGTCTCCCAACTTA gave a sensor-assay potency score (higher = more potent) of -0.917.
As to TTGAGAGGTCCTGAGTGGCAGG, the sensor-assay potency score (higher = more potent) was -0.741.
TATAGATCTTGGTTAGACATGG displayed a sensor-assay potency score (higher = more potent) of -0.143.
Sequence AACCAGATGAAGTACATTCTTC yielded a sensor-assay potency score (higher = more potent) of -0.97.
Consider TTCTTCTTTTTGGTCTCCCAAC, for which the sensor-assay potency score (higher = more potent) is -1.55.
AAGATCATGGAATTTCTCCTGA displayed a sensor-assay potency score (higher = more potent) of 0.708.
Sequence TTTGGTCTCCCAACTTAGCCAT showed a sensor-assay potency score (higher = more potent) of -0.53.
For TCTATCGTCCACACGGAGGAAG, the sensor-assay potency score (higher = more potent) is -0.948.
For TTGTGCTGCCTGGAGGACGAGG, the sensor-assay potency score (higher = more potent) is -1.4.
